From PubChem BioAssay (NCATS)
Results filed as inconclusive are left out. Activity calls are given as the source filed them. The call rests on the fitted dose curve; in most records, active means well fitted curve in the direction sought with a large enough effect; inconclusive means small, poorly fitted or top-dose-only effect, or another doubt; inactive means no such curve, though single readings can be large; an effect the other way counts as inactive or inconclusive.

Key:
[1] = Primary qHTS for inhibitors of nuclear receptor binding SET domain protein 2 (NSD2) in an isogenic RCH-ACV NSD2 p.E1099K mutant (9B) (AID 1645876); further: nearly all actives have a fitted effect of over 70% in size; further: potency means the concentration at half of the fitted maximal effect
[2] = Primary qHTS for inhibitors of nuclear receptor binding SET domain protein 2 (NSD2) in an RCH-ACV wild type WT cells (2C) (AID 1645877); further: nearly all actives have a fitted effect of over 70% in size; further: potency means the concentration at half of the fitted maximal effect; on activity change, negative = cell killing: on the % scale 0 is the no-effect control and ±100 the full control effect
[3] = biological target: Glutathione peroxidase 1 (Homo sapiens) (UniProt P07203); assay: Primary qHTS Assay for Inhibitors of Recombinant Selenoprotein Glutathione Peroxidase 1 (GPX1) (AID 1845191); further: nearly all actives have a fitted effect of over 65% in size; further: potency means the concentration at half of the fitted maximal effect
Sequence of Glutathione peroxidase 1 (Homo sapiens) (P07203 whole entry, looked up): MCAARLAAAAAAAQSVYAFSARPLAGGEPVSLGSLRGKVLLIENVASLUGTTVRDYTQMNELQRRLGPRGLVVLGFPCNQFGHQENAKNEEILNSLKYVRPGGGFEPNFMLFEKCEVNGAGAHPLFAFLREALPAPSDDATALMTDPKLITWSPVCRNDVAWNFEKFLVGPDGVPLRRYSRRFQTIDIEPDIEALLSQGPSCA
In short: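 GPX1 10 nM, GR 100 nM, GSH 1 mM, NADPH 0.5 mM, CHP 0.5 mM (final). 30-min cpd preincubation, RT. Ex340/Em450 read t=0, t=15 min.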

[4] = biological target: Phospholipid hydroperoxide glutathione peroxidase GPX4 (Homo sapiens) (UniProt P36969); assay: Primary qHTS Assay for Inhibitors of Recombinant Selenoprotein Glutathione Peroxidase 4 (GPX4) (AID 1845192); further: nearly all actives have a fitted effect of over 65% in size; on activity change, negative = inhibition: on the % scale 0 is the no-effect control and ±100 the full control effect
Sequence of Phospholipid hydroperoxide glutathione peroxidase GPX4 (Homo sapiens) (P36969 whole entry, looked up): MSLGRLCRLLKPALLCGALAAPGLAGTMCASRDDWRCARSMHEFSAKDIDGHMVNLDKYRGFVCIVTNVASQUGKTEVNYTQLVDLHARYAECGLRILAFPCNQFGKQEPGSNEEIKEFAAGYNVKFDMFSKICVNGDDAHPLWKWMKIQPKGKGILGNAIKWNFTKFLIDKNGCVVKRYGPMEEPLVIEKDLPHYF
In short: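 qHTS, GR-coupled: GPX4 200 nM + cpd 30 min RT → GSH 1 mM, NADPH 0.5 mM, GR 100 nM → CHP 0.5 mM start; fluor 340/450 at t0 and t15 min; no-enzyme wells as control.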

[5] = biological target: Luciferin 4-monooxygenase (Photinus pyralis) (UniProt P08659); assay: Primary firefly luciferase (FLuc) qHTS assay for identification of artifact compounds. (AID 1845220); conditions: outcome: dose series up to 54.1 µM unless noted; further: nearly all actives have a fitted effect of over 60% in size;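 on activity change, negative = inhibition: plate controls were DMSO vehicle for no effect and no enzyme for full effect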
In short: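 qHTS, 15 min compound preincubation with substrate (10 uM luciferin, 10 uM ATP) at RT, then 10 nM FLuc; 5 min; luminescence; % inhibition vs no-enzyme/DMSO controls, 4-parameter Hill fit.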

CRL-7250 = normal cell line; assay: Cytotoxic Profiling of Annotated Libraries Using Quantitative High-Throughput Screening (AID 1296008); conditions: Five cell lines viability, CellTiter-Glo ATP luminescence, 48-72 h; max response: hits give low values; further: nearly all actives have a fitted effect of over 60% in size; further: potency means the concentration at half of the fitted maximal effect; on max response: on the % scale 0 is the no-effect control and ±100 the full control effect
In short: (§1)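 Compounds were pin-transferred onto cells and incubated 48 or 72 hr at 37 degree Celsius, 95% humidity. CellTiter-Glo was added, plates sat 10 min at room temperature, then ATP-coupled luminescence was imaged as the viability read-out.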

HEK293 = assay: as above; conditions: Five cell lines viability, CellTiter-Glo ATP luminescence, 48-72 h; max response: hits give low values
In short: as §1

HaCat = assay: as above; conditions: Five cell lines viability, CellTiter-Glo ATP luminescence, 48-72 h; max response: hits give low values
In short: as §1

KB-3-1 = assay: as above; conditions: Five cell lines viability, CellTiter-Glo ATP luminescence, 48-72 h; max response: hits give low values
In short: as §1

NIH3T3 = assay: as above; conditions: Five cell lines viability, CellTiter-Glo ATP luminescence, 48-72 h; max response: hits give low values
In short: as §1

C33A = assay: Primary qHTS to identify gynecologic anti-cancer compounds using libraries of approved drugs and bioactive compounds (AID 1345084); conditions: Gynecologic cancer cell panel viability, ATPlite luminescence, 48 h; series mostly up to 57.5 µM; further: nearly all actives have a fitted effect of over 55% in size; further: potency means the concentration at half of the fitted maximal effect; on activity change, negative = cytotoxicity: on the % scale 0 is the no-effect control and ±100 the full control effect
In short: (§2)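 Five-concentration response, 48 h; readout is ATP-driven luciferase luminescence.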

CASKI = assay: as above; conditions: Gynecologic cancer cell panel viability, ATPlite luminescence, 48 h; series mostly up to 57.5 µM
In short: as §2

Es-2 = assay: as above; conditions: Gynecologic cancer cell panel viability, ATPlite luminescence, 48 h; series mostly up to 57.5 µM
In short: as §2

Hek293T = assay: as above; conditions: Gynecologic cancer cell panel viability, ATPlite luminescence, 48 h, control line for the selectivity index; series mostly up to 57.5 µM
In short: as §2

OV90 = assay: as above; conditions: Gynecologic cancer cell panel viability, ATPlite luminescence, 48 h; series mostly up to 57.5 µM
In short: as §2

PA-1 = assay: as above; conditions: Gynecologic cancer cell panel viability, ATPlite luminescence, 48 h; series mostly up to 57.5 µM
In short: as §2

Tov-21-G = assay: as above; conditions: Gynecologic cancer cell panel viability, ATPlite luminescence, 48 h; series mostly up to 57.5 µM
In short: as §2

Tov112D = assay: as above; conditions: Gynecologic cancer cell panel viability, ATPlite luminescence, 48 h; series mostly up to 57.5 µM
In short: as §2

[6] = Primary fluorescence-based thiol-reactive (MSTI) qHTS assay for identification of artifact compounds. (AID 1845221); further: nearly all actives have a fitted effect of over 65% in size; further: potency means the concentration at half of the fitted maximal effect;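 on activity change, negative = thiol reactive: thiol-reactive compounds lower the probe fluorescence signal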
In short: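 In PBS pH 7.4 with 2% DMSO, each compound met 4 uM MSTI for one hour at ambient temperature, shielded from light, before fluorescence detection.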

[7] = test system: Nanoluciferase (engineered Oplophorus gracilirostris luciferase); assay: Primary Nanoluciferase (NLuc) qHTS assay for identification of artifact compounds. (AID 1845222)
In short: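 Luminescence read-out of secreted NLuc in S16 cell conditioned medium (1:55); compounds tested with 15 min RT preincubation, then Nano-Glo substrate 1:100, 5 min. % inhibition vs no-enzyme and DMSO controls, 4-parameter Hill fit.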

C/C=C(/C)C1C=CC2CC(C)CC(C)C2C1/C(O)=C1\C(=O)NC(CC(C)(O)C(=O)O)C1=O (stereo not given)
inactive: Potency [1] | Potency [2] | Potency [3] | Potency [4] | outcome [5] inactive [at 25.7 µM] | outcome (CRL-7250) | max response (HEK293) -1.39% | max response (HaCat) -6.03% | max response (KB-3-1) 4.77% | max response (NIH3T3) 1.49% | Potency (C33A) | Potency (CASKI) | Potency (Es-2) | Potency (Hek293T) | Potency (OV90) | Potency (PA-1) | Potency (Tov-21-G) | Potency (Tov112D)

C[C@]12CC[C@H]3[C@@H](CCC4=C/C(=N/OCC(=O)O)CC[C@@]43C)[C@@H]1CC[C@@H]2O
inactive: Potency [1] | Potency [2] | Potency [3] | Potency [4] | outcome [5] | Potency [6] | max response (CRL-7250) -2.05% | max response (HEK293) -5.05% | max response (HaCat) -24.1% | outcome (KB-3-1) | max response (NIH3T3) 3.02% | Potency (C33A) | Potency (CASKI) | Potency (Es-2) | Potency (Hek293T) | Potency (OV90) | Potency (PA-1) | Potency (Tov-21-G) | Potency (Tov112D)

COC(=O)CC1CC2(C(=O)c3c(O)cccc3C2(O)C(=O)OC)C(C)O1 (stereo not given)
inactive: Potency [1] | Potency [2] | Potency [3] | Potency [4] | outcome [5] | Potency [7] | max response (CRL-7250) 2.33% | max response (HEK293) -1.89% | outcome (HaCat) | max response (KB-3-1) 3.88% | max response (NIH3T3) 4.05% | Potency (C33A) | Potency (CASKI) | Potency (Es-2) | Potency (Hek293T) | Potency (OV90) | Potency (PA-1) | Potency (Tov-21-G) | Potency (Tov112D)

Cc1cccc(NC(=O)N[C@H]2CN(C)c3ccccc3C(c3ccccc3)=N2)c1
inactive: Potency [3] | Potency [4] | outcome [5] | Potency [6] | max response (CRL-7250) -1.7% | max response (HEK293) -2.16% | outcome (HaCat) | max response (KB-3-1) 6.39% | max response (NIH3T3) -5.29% | Potency (C33A) | Potency (CASKI) | Potency (Es-2) | Potency (Hek293T) | Potency (OV90) | Potency (PA-1) | Potency (Tov-21-G) | Potency (Tov112D)
active: Potency [2] 14500 nM

C1=C(c2cnc[nH]2)c2ccsc2CC1
active: Potency [3] 20200 nM | Potency [6] 10600 nM
inactive: Potency [1] | outcome [5] | Potency [7] | max response (CRL-7250) 4.29% | max response (HEK293) -1.06% | outcome (HaCat) | max response (KB-3-1) -3.3% | max response (NIH3T3) -2.31% | Potency (C33A) | Potency (CASKI) | Potency (Es-2) | Potency (Hek293T) | Potency (OV90) | Potency (PA-1) | Potency (Tov-21-G) | Potency (Tov112D)

C[C@@H]1CCC/C=C/[C@H]2C[C@@H](O)C[C@@H]2[C@@H](O)/C=C/C(=O)O1
active: Potency [1] 290 nM | Potency [2] 409 nM | Potency (CRL-7250) 206 nM | Potency (HEK293) 920 nM | Potency (HaCat) 259 nM | Potency (KB-3-1) 146 nM | Potency (NIH3T3) 4110 nM | Potency (C33A) 891 nM | Potency (CASKI) 1260 nM | Potency (Es-2) 501 nM | Potency (Hek293T) 1000 nM | Potency (OV90) 316 nM | Potency (PA-1) 447 nM | Potency (Tov-21-G) 1120 nM | Potency (Tov112D) 1000 nM
inactive: Potency [4] | Potency [6] | Potency [7]

COc1cc(O)c2c(c1)/C=C/C[C@@H](O)[C@@H](O)C(=O)CCC[C@H](C)OC2=O
inactive: Potency [3] | Potency [4] | outcome [5] | Potency [6] | Potency [7] | max response (HEK293) 0.301% | max response (HaCat) -18.3% | max response (KB-3-1) 5.8% | max response (NIH3T3) -5.04% | Potency (C33A) | Potency (CASKI) | Potency (Es-2) | Potency (Hek293T) | Potency (OV90) | Potency (PA-1) | Potency (Tov-21-G) | Potency (Tov112D)
active: Potency (CRL-7250) 14300 nM

CNC(=O)c1cc(C#N)cc(C)c1NC(=O)c1cc(Br)nn1-c1ncccc1Cl
inactive: Potency [1] | Potency [3] | outcome [5] | Potency [6] | Potency [7] | max response (CRL-7250) 0.534% | max response (HaCat) -17.6% | max response (KB-3-1) -25.7% | max response (NIH3T3) -18.9% | Potency (C33A) | Potency (CASKI) | Potency (Es-2) | Potency (Hek293T) | Potency (OV90) | Potency (PA-1) | Potency (Tov-21-G) | Potency (Tov112D)
active: Potency (HEK293) 13000 nM

C#CCO[C@H]1CN2CCC1CC2
inactive: Potency [1] | Potency [2] | Potency [3] | Potency [4] | Potency [6] | max response (CRL-7250) -0.287% | max response (HEK293) -18.5% | max response (HaCat) 2.85% | max response (KB-3-1) 2.91% | max response (NIH3T3) 2.27% | Potency (C33A) | Potency (CASKI) | Potency (Es-2) | Potency (Hek293T) | Potency (OV90) | Potency (PA-1) | Potency (Tov-21-G) | Potency (Tov112D)

CO[C@H]1C[C@H](O[C@H]2CC[C@@]3(C)C(=CCC4C3CC[C@]3(C)[C@@H](C5=CC(=O)OC5)CC[C@]43O)C2)O[C@@H](C)[C@@H]1O[C@@H]1O[C@H](CO[C@@H]2O[C@H](CO)[C@@H](O)[C@H](O)[C@H]2O)[C@@H](O)[C@H](O)[C@H]1O (stereo not given in full)
inactive: activity change, negative = cell killing [2] -4.53% [at 9.23 µM] | Potency [3] | Potency [4] | activity change, negative = inhibition [5] 0.797% [at 11.6 µM] | activity change, negative = thiol reactive [6] 94.1% [at 11.5 µM] | max response (CRL-7250) -12.8% | max response (HEK293) -7.06% | max response (HaCat) -7.84% | max response (KB-3-1) 4.69% | max response (NIH3T3) -5.72% | activity change, negative = cytotoxicity (C33A) 5.08% [at 11.6 µM] | activity change, negative = cytotoxicity (CASKI) 22.6% [at 11.6 µM] | activity change, negative = cytotoxicity (Es-2) -0.369% [at 11.6 µM] | activity change, negative = cytotoxicity (Hek293T) -20.2% [at 11.6 µM] | activity change, negative = cytotoxicity (OV90) 5.84% [at 11.6 µM] | activity change, negative = cytotoxicity (PA-1) 10.4% [at 11.6 µM] | activity change, negative = cytotoxicity (Tov-21-G) -1.43% [at 11.6 µM] | activity change, negative = cytotoxicity (Tov112D) -28.4% [at 11.6 µM]

CCC(C)/C=C(C)/C=C/C1=CC2=C(Cl)C(=O)C(C)(OC(C)=O)C(=O)C2=CO1 (stereo not given)
active: Potency [6] 1310 nM
inactive: Potency [1] | Potency [3] | outcome [5] | Potency [7] | max response (CRL-7250) -20% | max response (HEK293) -69.1% | max response (HaCat) -66.3% | max response (KB-3-1) -15.5% | max response (NIH3T3) -56.4% | Potency (C33A) | Potency (CASKI) | Potency (Es-2) | Potency (Hek293T) | Potency (OV90) | Potency (PA-1) | Potency (Tov-21-G) | Potency (Tov112D)
